CYP2C9 inhib = human CYP2C9 inhibition | CYP2C9 Supersomes, luciferin-H conversion, luminescence | inhibition, % at 5 µM | actives 20% (n = 96,000) | AID 777;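 active means blocking of liver enzyme CYP2C9 beyond about 50% at 5 µM, limit read from the data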
Target sequence (P11712 whole entry, looked up): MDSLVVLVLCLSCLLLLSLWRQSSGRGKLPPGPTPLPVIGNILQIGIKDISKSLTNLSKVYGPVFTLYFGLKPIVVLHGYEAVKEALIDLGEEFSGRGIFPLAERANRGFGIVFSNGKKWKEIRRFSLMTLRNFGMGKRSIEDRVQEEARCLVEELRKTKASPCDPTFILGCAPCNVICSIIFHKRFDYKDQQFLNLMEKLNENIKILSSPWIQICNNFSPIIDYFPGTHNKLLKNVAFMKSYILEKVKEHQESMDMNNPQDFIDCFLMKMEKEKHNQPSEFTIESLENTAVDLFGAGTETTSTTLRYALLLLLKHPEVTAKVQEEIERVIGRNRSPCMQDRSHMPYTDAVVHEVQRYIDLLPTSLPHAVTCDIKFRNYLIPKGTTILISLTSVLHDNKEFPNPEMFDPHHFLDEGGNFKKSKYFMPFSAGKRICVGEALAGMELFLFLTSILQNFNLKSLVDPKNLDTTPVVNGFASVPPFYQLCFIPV
sEH inhibitor = blocks human soluble epoxide hydrolase activity; P34913; recombinant human sEH enzymatic activity assay; inhibition, % at 2 µM; actives 0.34% (n = 91,000); AID 707; in the data active means inhibition above about 80%
CYP2C9 activ = increases human cytochrome P450 2C9 activity; actives 1.4% (n = 96,000); activation factor at 5 µM; recombinant CYP2C9, luciferin-H conversion, luminescence; hits give high values; factor 1 = untreated enzyme, 0 = blocked; P11712;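 active means activation factor of 2 or more for CYP2C9 at a 5 µM dose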
CYP2C19 activ = activators of human cytochrome P450 2C19; P33261; recombinant CYP2C19, luciferin-H EGE luminescence; hits give high values; 0 = fully inhibited enzyme, 1 = untreated enzyme; activation factor at 5 µM; 96,000 tested, under 10 active; AID 1025;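 active means activation factor of at least 2 at 5 µM in the primary screen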
CYP2C19 inh = human CYP2C19 inhibition | inhibition, % at 5 µM | CYP2C19 Supersomes, luciferin-H EGE luminescence, 30 min | actives 21% (n = 96,000) | P33261;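 active means CYP2C19 inhibition above a set limit at 5 µM in the primary screen, cut at about 50% in these data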
sEH act = soluble epoxide hydrolase (human) activation; purified human sEH enzymatic activity, activator screen; activation, % at 2 µM; actives 0.04% (n = 91,000); in the data active means activation above about 37%
Hits are given with their value. Sampled rows, rich in hits. Any-hit rate of the full collection: about 27%.

CCN1CCCC1CNC(=O)C(=O)Nc1ccc(OC)cc1 (stereo unspecified) was read as CYP2C9 inhib inactive, sEH inhibitor inactive, CYP2C9 activ inactive, CYP2C19 activ inactive, CYP2C19 inh inactive and sEH act inactive.
Cc1sc2ncnc(NCCN3CCOCC3)c2c1C was read as CYP2C9 inhib inactive, sEH inhibitor inactive, CYP2C9 activ inactive, CYP2C19 activ inactive, CYP2C19 inh inactive and sEH act inactive.
`Clc1ccc2c(NCc3ccccn3)ncnc2c1` gave CYP2C9 inhib inactive, sEH inhibitor inactive, CYP2C9 activ inactive, CYP2C19 activ inactive, CYP2C19 inh 62 and sEH act inactive.
NC(=O)CSc1nnc(Cc2csc(Nc3ccccc3)n2)n1Cc1ccccc1 was read as CYP2C9 inhib inactive, sEH inhibitor inactive, CYP2C9 activ inactive, CYP2C19 activ inactive, CYP2C19 inh 65.6 and sEH act inactive.
Screening COC(=O)c1sc(N)c(C(=O)OC)c1COC(=O)C1CC(=O)N(Cc2ccco2)C1 (stereo unspecified) returned CYP2C9 inhib 91.1, sEH inhibitor inactive, CYP2C9 activ inactive, CYP2C19 activ inactive, CYP2C19 inh 79.4 and sEH act inactive.
Screening CN(C)C(=O)N1CCC(C(=O)NCc2ccccc2Cl)CC1 returned CYP2C9 inhib inactive, CYP2C9 activ inactive, CYP2C19 activ inactive and CYP2C19 inh inactive.
Screening COc1ccc(-c2csc(Cc3nnc(N4CCOCC4)n3-c3ccccc3)n2)cc1 returned CYP2C9 inhib inactive, CYP2C9 activ inactive, CYP2C19 activ inactive and CYP2C19 inh inactive.
For COCCCNCCCCOc1c(Cl)cc(C)cc1Br the results were CYP2C9 inhib inactive, sEH inhibitor inactive, CYP2C9 activ inactive, CYP2C19 activ inactive, CYP2C19 inh inactive and sEH act inactive.
CC1CCCN(c2nc3c(c(=O)[nH]c(=O)n3C)n2CCCc2ccccc2)C1 (stereo unspecified) was read as CYP2C9 inhib 62, CYP2C9 activ inactive, CYP2C19 activ inactive and CYP2C19 inh inactive.
Cc1ccc(C(=O)Oc2cccc(NC(=O)c3cccs3)c2)cc1S(=O)(=O)N1CCOCC1 was read as CYP2C9 inhib 58, sEH inhibitor inactive, CYP2C9 activ inactive, CYP2C19 activ inactive, CYP2C19 inh inactive and sEH act inactive.
`ON1C2CCCCC2N(O)C1c1c(F)c(F)c(F)c(F)c1F` (stereo unspecified) gave CYP2C9 inhib inactive, sEH inhibitor inactive, CYP2C9 activ inactive, CYP2C19 activ inactive, CYP2C19 inh inactive and sEH act inactive.
For Cc1noc(C)c1C(=O)NCc1ccco1 the results were CYP2C9 inhib inactive, sEH inhibitor inactive, CYP2C9 activ inactive, CYP2C19 activ inactive, CYP2C19 inh inactive and sEH act inactive.
For CN(C)c1nc(NS(=O)(=O)c2ccc(Cl)cc2)nc(N(C)C)n1 the results were CYP2C9 inhib inactive, sEH inhibitor inactive, CYP2C9 activ inactive, CYP2C19 activ inactive, CYP2C19 inh inactive and sEH act inactive.
Screening CCOC(=O)c1c(-c2ccc(C)o2)csc1NC(=O)CN1CCN(CC)CC1 returned CYP2C9 inhib inactive, sEH inhibitor inactive, CYP2C9 activ inactive, CYP2C19 activ inactive, CYP2C19 inh inactive and sEH act inactive.
For COc1ccc2[nH]c3c(N4CC(C)OC(C)C4)ncnc3c2c1 (stereo unspecified) the results were CYP2C9 inhib 69, sEH inhibitor inactive, CYP2C9 activ inactive, CYP2C19 activ inactive, CYP2C19 inh 54 and sEH act inactive.
`CCc1ccccc1NC(=S)N1CCC(C(=O)c2ccc(F)cc2)CC1` gave CYP2C9 inhib inactive, sEH inhibitor inactive, CYP2C9 activ inactive, CYP2C19 activ inactive, CYP2C19 inh inactive and sEH act inactive.
For NC(=O)c1ccc(C(F)(F)F)n(Cc2ccccc2Cl)c1=O the results were CYP2C9 inhib inactive, sEH inhibitor inactive, CYP2C9 activ inactive, CYP2C19 activ inactive, CYP2C19 inh 69 and sEH act inactive.
Screening C=Cc1cccc(NC(=O)COc2ccccc2)c1 returned CYP2C9 inhib inactive, sEH inhibitor inactive, CYP2C9 activ inactive, CYP2C19 activ inactive, CYP2C19 inh 87 and sEH act inactive.
Cc1ccc(NCc2nc3ccccc3n2C)cc1 was read as CYP2C9 inhib inactive, sEH inhibitor inactive, CYP2C9 activ inactive, CYP2C19 activ inactive, CYP2C19 inh 95.9 and sEH act inactive.
Screening COc1ccc(CC(=O)c2c(O)cc(O)cc2O)cc1OC returned CYP2C9 inhib 88, sEH inhibitor inactive, CYP2C9 activ inactive, CYP2C19 activ inactive, CYP2C19 inh 77 and sEH act inactive.
Screening COC(=O)C1=C(C)N(c2cccc(C)c2)C(=O)/C1=C\c1cccs1 returned CYP2C9 inhib 50.2, sEH inhibitor inactive, CYP2C9 activ inactive, CYP2C19 activ inactive, CYP2C19 inh inactive and sEH act inactive.
`CCC(=O)NC(=S)Nc1ccc(NC(=O)COc2ccc(Cl)cc2Cl)cc1` gave CYP2C9 inhib inactive, sEH inhibitor inactive, CYP2C9 activ inactive, CYP2C19 activ inactive, CYP2C19 inh inactive and sEH act inactive.
For Cc1ccc(C(=O)OCC(=O)Nc2ccc3c(c2)OCO3)cc1S(=O)(=O)N1CCOCC1 the results were CYP2C9 inhib 51, sEH inhibitor inactive, CYP2C9 activ inactive, CYP2C19 activ inactive, CYP2C19 inh inactive and sEH act inactive.
Screening CCC(=Nc1ccc(N)cc1)C1=C(O)C(C(=O)OC)C(C)(C)CC1=O (stereo unspecified) returned CYP2C9 inhib inactive, sEH inhibitor inactive, CYP2C9 activ inactive, CYP2C19 activ inactive, CYP2C19 inh inactive and sEH act inactive.
COc1cc(CN2CCC(C(=O)NC3CCCC3)CC2)ccc1O was read as CYP2C9 inhib inactive, sEH inhibitor inactive, CYP2C9 activ inactive, CYP2C19 activ inactive, CYP2C19 inh inactive and sEH act inactive.
For Cn1c(NCc2cccc(Br)c2)nc2ccccc21 the results were CYP2C9 inhib inactive, sEH inhibitor inactive, CYP2C9 activ inactive, CYP2C19 activ inactive, CYP2C19 inh 54 and sEH act inactive.
CC1CCCCC1NC(=O)c1cn(C)c2ccc(S(=O)(=O)N3CCCC3)cc2c1=O (stereo unspecified) was read as CYP2C9 inhib inactive, CYP2C9 activ inactive, CYP2C19 activ inactive and CYP2C19 inh inactive.
O=c1c2c3c(sc2nc2n1CCCCC2)CCCCC3 was read as CYP2C9 inhib inactive, CYP2C9 activ inactive, CYP2C19 activ inactive and CYP2C19 inh inactive.
CC1(C)CC(=O)C2=C(C1)Nc1cc3c(cc1C2c1ccc2c(c1)OCO2)OCO3 (stereo unspecified) was read as CYP2C9 inhib 76, CYP2C9 activ inactive, CYP2C19 activ inactive and CYP2C19 inh inactive.
`O=S(=O)(c1cccs1)N1CN(Cc2ccc(F)cc2)c2nc3ccccc3nc21` gave CYP2C9 inhib 70.5, sEH inhibitor inactive, CYP2C9 activ inactive, CYP2C19 activ inactive, CYP2C19 inh inactive and sEH act inactive.
For CC(C1CC1)N(C(=O)NC1CCS(=O)(=O)C1)c1ccccc1 (stereo unspecified) the results were CYP2C9 inhib inactive, sEH inhibitor inactive, CYP2C9 activ inactive, CYP2C19 activ inactive, CYP2C19 inh inactive and sEH act inactive.
